In PubChem BioAssay (NCATS):
Results filed as inconclusive are left out. Calls of active or inactive are those of the source. Unless noted, calls follow the shape of the dose curve; as a rule, active = well fitted curve in either direction with a large enough effect (not every such curve was filed as active); inconclusive = small, poorly fitted or top-dose-only effect, or another doubt; inactive = flat fitted curve, though single readings scatter.

What was measured:
[1] = AP1 Signaling Pathway (AID 357); conditions: ME-180 AP-1-bla reporter, EGF-induced, beta-lactamase ratio, 5 h; at 17.2 µM (top of the series) unless noted;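 also: ME-180 reporter cells stimulated with EGF at its EC50 level; % is scaled to controls: 0 for no effect and ±100 for the full control effect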
In short: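 In this screen, ME-180 cells in Opti-MEM with 0.5% dialyzed FBS received EC50 EGF and compound titrations for 5 h. AP-1 reporter beta-lactamase was detected via CCF4 ratio, giving AC50 for positive and negative modulators.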

[2] = Stat Signaling Pathway (AID 446); conditions: ME-180 SIE beta-lactamase reporter, IL-6 stimulated, 5 h; at 17.2 µM (top of the series) unless noted;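 also: ME-180 cervical cancer cells given 40 pM IL-6 alongside compound; SIE-controlled beta-lactamase reporter measured as 460/530 nm FRET emission ratio; % is scaled to controls: 0 for no effect and ±100 for the full control effect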
In short: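 Reporter line: ME-180 cervical carcinoma, SIE-beta-lactamase. Treatment: compound with 40 pM IL-6, 5 hrs, 37 C, in low-serum OPTI-MEM with 10 mM HEPES pH 7.3. Detection: 460/530 nm fluorescence.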

[3] = target: Glucocorticoid receptor (Homo sapiens) (UniProt P04150); experiment: GR-GFP Redistribution (AID 450;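 active = compounds whose dose series gives a full or clear partial fitted curve of increased nuclear translocation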; also: potency is read from the fitted curve at half-maximal effect)
[4] = qHTS Assay for Identification of Small Molecule Agonists for Hypoxia Response Element Signaling Pathway (AID 914; active = well fitted activation curve with a large enough effect in the signal ratio, with a control signal flat, not every such curve was filed as active; the % refers to the signal ratio; also: potency is read from the fitted curve at half-maximal effect; as to activation: % of control where 0% means no effect); conditions: ME-180 (cervical carcinoma) HRE-bla reporter, beta-lactamase ratio, CoCl2, 17 h; activation: hits give high values
In short: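 HRE-bla ME-180 cells, overnight plating in Opti-MEM with 0.5% dialyzed FBS; cpd titration + EC50 CoCl2, 17 h, 37 degrees Celsius; CCF4 2.5 h RT; 460/530 nm ratio; AC50.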

[5] = target: 3',5'-cyclic-AMP phosphodiesterase 4B (Homo sapiens) (UniProt Q07343); experiment: qHTS Assay for Inhibitors of PDE-IV (AID 607; active = well fitted activation curve with a large enough effect in the main read-out, with a control signal flat, not every such curve was filed as active; also: % of control where 0% means no effect)
In short: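 Cell-based read-out of cAMP via a modified cyclic nucleotide-gated channel and membrane potential dye (535/590 nm) in HEK293 cells expressing PDE4 endogenously. Compounds tested up to 22.9 uM final; 100 uM RO 20-1724 reference.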

[6] = target: Guanine nucleotide-binding protein G(i) subunit alpha-1 (Homo sapiens) (UniProt P63096); experiment: qHTS Assay for Inhibitors of RGS12 GoLoco Motif Activity (Green Fluorophore) (AID 879; active = well fitted curve in the direction sought with a large enough effect; an effect the other way counts as inactive or inconclusive;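 also: 0% = labeled peptide with Gαi1 and full inhibition = labeled peptide alone without protein; negative values mean loss of peptide binding seen as reduced polarization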)
In short: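 Fluorescence polarization assay: 50 nM Gαi1 with 10 nM FITC-labeled RGS12 GoLoco peptide in 10 mM Tris pH 7.5, 150 mM NaCl, 0.1 mM GDP, 0.05% NP40, 10 min at room temperature with compound.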

[7] = qHTS Assay for Identification of Small Molecule Agonists for Thrombopoietin (TPO) Signaling Pathway (AID 917; active = well fitted curve in the direction sought with a large enough effect; an effect the other way counts as inactive or inconclusive; also: % is scaled to controls: 0 for no effect and ±100 for the full control effect)
In short: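 Reporter: GpIIb promoter–luciferase in murine Ba/F3 expressing human TPO receptor. Pre-starved of IL-3 overnight; compounds with 26 pM TPO, 24 hrs, 37 C/5% CO2; luminescence read.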

[8] = target: Muscarinic acetylcholine receptor M1 (Rattus norvegicus) (UniProt P08482); experiment: qHTS Assay for Antagonists of Acetylcholine Muscarinic M1 Receptor: Measurement of IP-One Response (AID 944; active = well fitted curve in the direction sought with a large enough effect; an effect the other way counts as inactive or inconclusive; also: nearly all actives have a fitted effect of over 75% in size)
In short: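 M1-CHO (rat), 2000 cells/well, overnight recovery; cpd 10 min; carbachol EC80 (200 nM), 30 min, HEPES buffer + 50 mM LiCl pH 7.4; IP-One HTRF, Ex 337, Em 620/665 nm.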

[9] = target: Pyruvate kinase (Leishmania mexicana) (UniProt Q27686); experiment: qHTS Validation Assay for Inhibitors of Leishmania Mexicana Pyruvate Kinase (AID 945; active = well fitted curve in the direction sought with a large enough effect; an effect the other way counts as inactive or inconclusive;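 also: 0% = DMSO only neutral control wells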)
In short: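 Luminescent ATP detection (PKLight) after a 1 h room-temperature reaction of 0.2 nM LmPYK E451W mutant with 0.5 mM PEP and 0.1 mM ADP at pH 7.2. Activity is normalized to DMSO-only control wells.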

[10] = target: Pyruvate kinase PKM (Homo sapiens) (UniProt P14618); experiment: qHTS Assay for Activators of Human Muscle Pyruvate Kinase (AID 954; active = well fitted curve in the direction sought with a large enough effect, not every such curve was filed as active;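 also: 0% = uninhibited enzyme and -100% = no enzyme or full thiadiazolimine inhibition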)
In short: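 Human PKM2 activity is measured as ATP generation, detected by luciferase-coupled luminescence. The enzyme (0.1 nM) acts on 0.5 mM PEP and 0.1 mM ADP for 1 h at ambient temperature; data are normalized to uninhibited and full-inhibition wells.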

[11] = target: Alpha-galactosidase A (Homo sapiens) (UniProt P06280); experiment: Counterscreen for Glucocerebrosidase Inhibitors: qHTS Assay for Human alpha-Galactosidase at pH 4.5 (AID 992; active = well fitted curve in the direction sought with a large enough effect; an effect the other way counts as inactive or inconclusive; also: 0% is about no effect)
In short: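 Quantitative HTS: compounds tested from 0.7 nM up to 77 uM against 2 nM enzyme with 80 uM 4-MU alpha-D-galactopyranoside. The 20 min room-temperature reaction is stopped with 1M NaOH/1M glycine, pH 10.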

[12] = target: alpha-glucosidase (Oryza sativa, rice) (UniProt Q653V4); experiment: Counterscreen for Glucocerebrosidase Inhibitors: qHTS Assay for Rice alpha-Glucosidase at pH 5.0 (AID 997; active = well fitted curve in the direction sought with a large enough effect; an effect the other way counts as inactive or inconclusive;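 also: 0% = full activity with enzyme and -100% = basal without enzyme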)
In short: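 Rice alpha-glucosidase (4 nM final) with 400 uM 4-methylumbelliferyl-alpha-D-glucopyranoside in citrate buffer pH 5.0, 20 min at room temperature, stopped at pH 10; fluorescence 365/440 nm, compounds 0.7 nM–77 uM, AC50 from Hill fits.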

Glucocorticoid receptor (Homo sapiens), sequence (P04150 whole entry, looked up): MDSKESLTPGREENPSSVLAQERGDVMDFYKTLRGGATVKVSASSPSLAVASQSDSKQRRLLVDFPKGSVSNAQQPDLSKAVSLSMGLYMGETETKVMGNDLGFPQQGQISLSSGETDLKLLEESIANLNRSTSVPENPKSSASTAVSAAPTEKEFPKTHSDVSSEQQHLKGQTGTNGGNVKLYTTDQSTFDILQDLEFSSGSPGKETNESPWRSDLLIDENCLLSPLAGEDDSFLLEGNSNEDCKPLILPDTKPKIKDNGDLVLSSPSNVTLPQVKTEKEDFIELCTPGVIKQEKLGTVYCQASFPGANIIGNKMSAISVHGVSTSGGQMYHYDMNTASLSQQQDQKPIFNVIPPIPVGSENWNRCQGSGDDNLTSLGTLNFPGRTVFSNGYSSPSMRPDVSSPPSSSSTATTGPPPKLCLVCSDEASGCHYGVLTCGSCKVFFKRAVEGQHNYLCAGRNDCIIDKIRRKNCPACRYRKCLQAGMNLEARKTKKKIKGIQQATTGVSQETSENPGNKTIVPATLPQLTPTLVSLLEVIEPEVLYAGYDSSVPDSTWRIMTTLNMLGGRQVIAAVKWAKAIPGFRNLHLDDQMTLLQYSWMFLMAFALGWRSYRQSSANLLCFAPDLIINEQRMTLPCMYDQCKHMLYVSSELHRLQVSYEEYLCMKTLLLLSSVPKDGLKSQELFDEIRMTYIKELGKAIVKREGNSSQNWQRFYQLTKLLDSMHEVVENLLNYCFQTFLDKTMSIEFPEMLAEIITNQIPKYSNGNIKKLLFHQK
3',5'-cyclic-AMP phosphodiesterase 4B (Homo sapiens), sequence (Q07343 whole entry, looked up): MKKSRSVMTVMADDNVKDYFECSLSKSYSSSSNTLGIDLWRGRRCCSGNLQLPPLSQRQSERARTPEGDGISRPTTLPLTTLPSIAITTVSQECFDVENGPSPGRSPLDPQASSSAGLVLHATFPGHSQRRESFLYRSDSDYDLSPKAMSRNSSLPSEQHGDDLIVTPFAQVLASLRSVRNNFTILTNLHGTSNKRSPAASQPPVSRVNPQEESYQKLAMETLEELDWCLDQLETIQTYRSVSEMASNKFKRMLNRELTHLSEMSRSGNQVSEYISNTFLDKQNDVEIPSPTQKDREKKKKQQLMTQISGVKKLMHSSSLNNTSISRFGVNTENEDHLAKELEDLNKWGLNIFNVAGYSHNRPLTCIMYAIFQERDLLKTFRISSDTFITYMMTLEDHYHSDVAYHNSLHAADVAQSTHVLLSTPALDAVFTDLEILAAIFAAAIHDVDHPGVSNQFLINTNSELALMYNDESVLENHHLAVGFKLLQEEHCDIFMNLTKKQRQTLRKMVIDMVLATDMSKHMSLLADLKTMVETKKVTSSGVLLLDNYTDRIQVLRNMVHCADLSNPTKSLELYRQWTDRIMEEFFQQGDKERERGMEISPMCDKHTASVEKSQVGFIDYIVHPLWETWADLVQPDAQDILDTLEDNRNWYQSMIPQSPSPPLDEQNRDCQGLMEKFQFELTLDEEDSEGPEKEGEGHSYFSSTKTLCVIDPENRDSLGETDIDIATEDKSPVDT
Guanine nucleotide-binding protein G(i) subunit alpha-1 (Homo sapiens), sequence (P63096 whole entry, looked up): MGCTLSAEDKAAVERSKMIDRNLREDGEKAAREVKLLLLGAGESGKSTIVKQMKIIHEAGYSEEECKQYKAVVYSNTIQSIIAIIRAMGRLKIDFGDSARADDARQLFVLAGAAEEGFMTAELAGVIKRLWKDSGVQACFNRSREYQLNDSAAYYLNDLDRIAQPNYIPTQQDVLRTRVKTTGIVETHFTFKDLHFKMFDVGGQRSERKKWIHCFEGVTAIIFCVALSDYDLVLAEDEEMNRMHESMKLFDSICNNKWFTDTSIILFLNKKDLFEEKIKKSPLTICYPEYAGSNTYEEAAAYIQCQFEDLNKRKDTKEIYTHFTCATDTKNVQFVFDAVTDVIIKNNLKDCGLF
Pyruvate kinase PKM (Homo sapiens), sequence (P14618 whole entry, looked up): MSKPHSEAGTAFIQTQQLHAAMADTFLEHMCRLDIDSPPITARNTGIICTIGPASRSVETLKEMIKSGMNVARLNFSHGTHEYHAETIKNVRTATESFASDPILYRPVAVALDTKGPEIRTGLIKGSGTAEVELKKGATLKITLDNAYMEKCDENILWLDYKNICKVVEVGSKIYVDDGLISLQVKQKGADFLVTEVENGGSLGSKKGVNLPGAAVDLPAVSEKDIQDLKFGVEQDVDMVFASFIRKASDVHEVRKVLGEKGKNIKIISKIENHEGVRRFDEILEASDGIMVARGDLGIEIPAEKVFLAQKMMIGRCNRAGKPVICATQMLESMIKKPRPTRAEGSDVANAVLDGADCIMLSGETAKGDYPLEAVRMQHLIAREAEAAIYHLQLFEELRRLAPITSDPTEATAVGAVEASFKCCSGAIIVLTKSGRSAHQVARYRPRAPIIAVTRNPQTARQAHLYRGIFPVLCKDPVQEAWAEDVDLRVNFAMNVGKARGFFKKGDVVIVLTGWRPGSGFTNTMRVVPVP
Pyruvate kinase (Leishmania mexicana), sequence (Q27686 2-499 E452W): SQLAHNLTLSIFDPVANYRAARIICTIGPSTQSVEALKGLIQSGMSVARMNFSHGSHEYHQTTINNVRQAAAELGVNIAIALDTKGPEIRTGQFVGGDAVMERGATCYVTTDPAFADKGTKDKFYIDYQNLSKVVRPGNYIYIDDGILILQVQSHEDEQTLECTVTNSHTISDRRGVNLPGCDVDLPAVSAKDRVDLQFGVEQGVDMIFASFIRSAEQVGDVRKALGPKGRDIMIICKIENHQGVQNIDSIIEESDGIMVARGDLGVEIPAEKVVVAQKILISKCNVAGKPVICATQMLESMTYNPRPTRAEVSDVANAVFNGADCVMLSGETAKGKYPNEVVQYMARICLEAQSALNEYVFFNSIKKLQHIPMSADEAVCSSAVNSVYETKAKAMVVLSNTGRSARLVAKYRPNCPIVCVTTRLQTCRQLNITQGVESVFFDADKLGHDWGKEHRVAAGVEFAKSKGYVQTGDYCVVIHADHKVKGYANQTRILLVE
Alpha-galactosidase A (Homo sapiens), sequence (P06280 whole entry, looked up): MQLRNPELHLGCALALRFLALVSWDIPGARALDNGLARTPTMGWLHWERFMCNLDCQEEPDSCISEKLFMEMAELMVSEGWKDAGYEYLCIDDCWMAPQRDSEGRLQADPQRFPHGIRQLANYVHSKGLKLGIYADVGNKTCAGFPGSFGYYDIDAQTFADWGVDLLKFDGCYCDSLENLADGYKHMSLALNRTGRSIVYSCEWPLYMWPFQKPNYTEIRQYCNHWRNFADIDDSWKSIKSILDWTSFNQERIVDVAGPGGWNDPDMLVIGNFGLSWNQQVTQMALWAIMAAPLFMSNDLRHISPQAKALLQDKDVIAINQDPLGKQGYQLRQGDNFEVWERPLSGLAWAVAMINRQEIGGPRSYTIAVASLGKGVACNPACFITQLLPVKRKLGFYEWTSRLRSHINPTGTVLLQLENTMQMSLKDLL
Muscarinic acetylcholine receptor M1 (Rattus norvegicus), sequence (P08482 whole entry, looked up): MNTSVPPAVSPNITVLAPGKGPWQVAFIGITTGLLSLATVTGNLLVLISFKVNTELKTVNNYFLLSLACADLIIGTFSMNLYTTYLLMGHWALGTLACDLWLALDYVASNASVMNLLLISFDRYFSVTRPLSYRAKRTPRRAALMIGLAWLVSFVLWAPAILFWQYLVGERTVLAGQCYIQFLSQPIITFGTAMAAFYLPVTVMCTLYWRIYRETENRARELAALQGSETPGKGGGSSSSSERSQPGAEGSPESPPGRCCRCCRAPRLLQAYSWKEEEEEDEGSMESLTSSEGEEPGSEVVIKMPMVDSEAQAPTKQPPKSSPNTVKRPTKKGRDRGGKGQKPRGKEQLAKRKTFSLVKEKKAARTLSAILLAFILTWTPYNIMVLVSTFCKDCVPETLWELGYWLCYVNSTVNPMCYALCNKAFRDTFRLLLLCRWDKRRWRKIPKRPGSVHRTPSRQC

CCCN(CCC)c1nc2ccccc2nc1C(C#N)C(=O)OC(C)COC (centres undefined)
inactive: activity change, negative = inhibition [1] -15.4% | activity, negative = inhibition [2] -20.4% | Potency [3] > 20.6 µM | activation [4] -6.34%

N#CC1=C(N)OC2=C(C(=O)CCC2)[C@]12C(=O)N(CC(N)=O)c1ccccc12
inactive: activity change, negative = inhibition [1] 12% | activity, negative = inhibition [2] 1.02% | Potency [3] > 20.6 µM | activation [4] -22.1%

CCC(=O)Nc1c(C#N)c2nc3ccccc3nc2n1C1CCCCC1
active: Potency [4] 10 µM
inactive: activity change, negative = inhibition [1] -0.0903% | activity, negative = inhibition [2] 20.4% | Potency [3] > 20.6 µM

Cc1nc(Sc2cccn2C)c(C(F)(F)F)c(=O)[nH]1
inactive: activity change, negative = inhibition [1] -5.32% | activity, negative = inhibition [2] -1.21% | Potency [3] > 20.6 µM | activation [4] 6.77%

CCCCn1cnc2c(c1=O)c1nc3ccccc3nc1n2Cc1ccc2c(c1)OCO2
inactive: activity change, negative = inhibition [1] 29.8% | activity, negative = inhibition [2] 10.3% | Potency [3] > 20.6 µM
active: Potency [4] 12.6 µM

CCN1CCC[C@@H]1CNC(=O)c1c(O)c(Cl)cc(Cl)c1OC
inactive: activity change, negative = inhibition [1] 10.6% [at 38 µM] | activity, negative = inhibition [2] -20.4% [at 38 µM] | Potency [5] | outcome [6] | Potency [7] | Potency [8] | Potency [9] | outcome [10] | outcome [11] | outcome [12]

COCCCNC(=O)c1c(N)n(/N=C/c2cccnc2)c2nc3ccccc3nc12
active: Potency [4] 10 µM
inactive: activity change, negative = inhibition [1] -15.5% | activity, negative = inhibition [2] -20.9% | Potency [3] > 20.6 µM

CCOC(=O)c1sc2c(c1C)c(=O)c(C(=O)OCC)cn2CC
inactive: activity change, negative = inhibition [1] -9.16% | activity, negative = inhibition [2] 6.04% | Potency [3] > 20.6 µM | activation [4] 16.2%

NC(Cc1ccc(Oc2ccc(O)cc2)cc1)C(=O)O (centres undefined)
inactive: activity change, negative = inhibition [1] -2.36% | Potency [3] > 20.6 µM

Cc1ccc(CNC(=O)c2cc3c(=O)n4ccccc4nc3n(Cc3ccco3)c2=N)cc1
active: Potency [4] 5.01 µM
inactive: activity change, negative = inhibition [1] 5.13% | activity, negative = inhibition [2] 22.1% | Potency [3] > 20.6 µM

CCSc1nnc(NC(=O)C(CC)(C(F)(F)F)C(F)(F)F)s1
inactive: activity change, negative = inhibition [1] -19% | Potency [3] > 20.6 µM

CCC1(C)Cc2c(sc3c2c(=O)n(C)c2nnc(SCc4ccc5c(c4)OCO5)n32)CO1 (centres undefined)
inactive: activity change, negative = inhibition [1] 11.8% | activity, negative = inhibition [2] -3.34% | Potency [3] > 20.6 µM | activation [4] -18.9%

COC(=O)c1[nH]c2cc(OC)ccc2c1NC(=O)CCN1CCCC(C)(C)C1
inactive: activity change, negative = inhibition [1] -14.5% | activity, negative = inhibition [2] 2.32% | Potency [3] > 20.6 µM | activation [4] 10.2%

CCOC(=O)c1[nH]c2ccc(OC)cc2c1NC(=O)CCN1CCC(C)CC1
inactive: activity change, negative = inhibition [1] 8.62% | activity, negative = inhibition [2] 8.76% | Potency [3] > 20.6 µM | activation [4] -29.8%

Cc1cccn2c(=O)c(/C=C(\C#N)S(=O)(=O)c3ccccc3)c(N3CCN(C)CC3)nc12
inactive: activity change, negative = inhibition [1] -0.352% | activity, negative = inhibition [2] 3.87% | Potency [3] > 20.6 µM | activation [4] -11.6%

COc1nc(N(C)S(=O)(=O)c2ccc(C)cc2)nc(C)c1Cl
inactive: activity change, negative = inhibition [1] -2.26% | activity, negative = inhibition [2] 5.02% | Potency [3] > 20.6 µM | activation [4] -6.79%

CCc1cc(=O)oc2c(CN3CCCC3)c(O)c(Cl)cc12
active: Potency [4] 7.94 µM
inactive: activity change, negative = inhibition [1] 12.3% | activity, negative = inhibition [2] 4.15% | Potency [3] > 20.6 µM

CCN1CCN(c2nc3c(C)cccn3c(=O)c2/C=C(\C#N)S(=O)(=O)c2ccccc2)CC1
inactive: activity change, negative = inhibition [1] -5.82% | activity, negative = inhibition [2] -5.71% | Potency [3] > 20.6 µM | activation [4] 5.25%
